Laboratory results as given in PubChem BioAssay (Tox21).
Where “and” joins values, the source holds several entries; their conditions need not be identical. Equal values may be shown once. Results filed as inconclusive are left out. Where a call stands in place of a potency, no number is given. Some compounds were tested as several samples or in several runs, with calls that do not always agree. Calls of active or inactive are those of the source. Unless noted, the call rests on the fitted dose curve; in most records, active means well fitted curve in the direction sought with a large enough effect in the repeat runs; inconclusive means weak or mixed curves; inactive means no such curve, though single readings can be large; an effect the other way counts as inactive or inconclusive.

Experiments:
[1] = qHTS assay to identify small molecule antagonists of the glucocorticoid receptor (GR) signaling pathway - cell viability counter screen (AID 720693); further: nearly all actives have a fitted effect of over 55% in size
[2] = qHTS assay for identifying genotoxic compounds that show differential cytotoxicity against isogenic chicken DT40 cell lines with known DNA damage response pathways - wild type cell line (AID 743012); further: nearly all actives have a fitted effect of over 60% in size; further: potency means the concentration at half of the fitted maximal effect
Procedure, shortened: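 Wild type DT40, 300 cells/well, ~0.5 h settle at 37 C/5% CO2; compounds in DMSO added by pintool; 40 h at 37 C/5% CO2; CellTiter-Glo, 30 min RT; luminescence.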

[3] = qHTS assay for identifying genotoxic compounds that show differential cytotoxicity against isogenic chicken DT40 cell lines with known DNA damage response pathways - Rad54/Ku70 mutant cell line (AID 743015); further: nearly all actives have a fitted effect of over 60% in size; further: potency means the concentration at half of the fitted maximal effect
[4] = qHTS assay to identify small molecule antagonists of the androgen receptor (AR) signaling pathway - cell viability counter screen (AID 743033; further: nearly all actives have a fitted effect of over 45% in size; further: potency means the concentration at half of the fitted maximal effect)
[5] = qHTS assay to identify small molecule antagonists of the androgen receptor (AR) signaling pathway using the MDA cell line - cell viability counter screen (AID 743041; further: nearly all actives have a fitted effect of over 45% in size)
Procedure, shortened: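 Cells were plated at 3,000 per well and left 5 h. Compounds in DMSO were then pinned in, followed by R1881. After 16 h at 37C, CellTiter-Fluor fluorescence gave viability.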

[6] = biological target: Estrogen receptor (Homo sapiens) (UniProt P03372); assay: qHTS assay to identify small molecule antagonists of the estrogen receptor alpha (ER-alpha) signaling pathway (AID 743069; active means well fitted curve in the direction sought with a large enough effect in the signal ratio in the repeat runs, not every such curve was filed as active; the % refers to the signal ratio)
Procedure, shortened: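 ER-alpha-UAS-bla GripTite HEK293 line; 2% charcoal-stripped FBS overnight; plated, 4 hr 37C/5% CO2; cpd in DMSO + 17beta-estradiol, 18 hr 37C; LiveBLAzer B/G FRET substrate 2 hr RT; fluorescence intensity.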

[7] = qHTS assay to identify small molecule antagonists of the estrogen receptor alpha (ER-alpha) signaling pathway - cell viability counter screen (AID 743074; calls by dose curve;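 further: HEK293 cells carrying ER-alpha-UAS-bla reporter stimulated with 17beta-estradiol; nearly all actives have a fitted effect of over 45% in size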)
[8] = biological target: Estrogen receptor (Homo sapiens) (UniProt P03372); assay: qHTS assay to identify small molecule agonists of the estrogen receptor alpha (ER-alpha) signaling pathway (AID 743075; calls by dose curve;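 further: HEK293 GripTite cells with ER-alpha and UAS-driven beta-lactamase reporter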; further: potency means the concentration at half of the fitted maximal effect)
[9] = biological target: Estrogen receptor (Homo sapiens) (UniProt P03372); assay: qHTS assay to identify small molecule agonists of the estrogen receptor alpha (ER-alpha) signaling pathway using the BG1 cell line (AID 743079); further: nearly all actives have a fitted effect of over 20% in size; further: potency means the concentration at half of the fitted maximal effect
[10] = qHTS assay to identify small molecule antagonists of the estrogen receptor alpha (ER-alpha) signaling pathway using the BG1 cell line (AID 743080; calls by dose curve; further: series mostly up to about 70 µM; nearly all actives have a fitted effect of over 25% in size)
Procedure, shortened: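 Antagonist mode: compounds in DMSO were pinned onto BG1-Luc-4E2 cells alongside 17beta-estradiol agonist, incubated 21.5 h, and ERE-driven luciferase measured with ONE-Glo. Cytotoxicity was multiplexed using CellTiter-Fluor fluorescence.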

[11] = qHTS assay to identify small molecule antagonists of the estrogen receptor alpha (ER-alpha) signaling pathway using the BG1 cell line - cell viability counter screen (AID 743081);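 further: compound given together with 17beta-estradiol as the ER stimulus; series mostly up to about 70 µM; nearly all actives have a fitted effect of over 45% in size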
Aromatase (Homo sapiens) = Aromatase (Homo sapiens) (UniProt P11511); assay: qHTS assay to identify aromatase inhibitors (AID 743083); further: nearly all actives have a fitted effect of over 55% in size; further: potency means the concentration at half of the fitted maximal effect
[12] = qHTS assay to identify small molecule antagonists of the thyroid receptor (TR) signaling pathway - cell viability counter screen (AID 743064); further: nearly all actives have a fitted effect of over 50% in size; further: potency means the concentration at half of the fitted maximal effect
Procedure, shortened: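 Rat GH3 pituitary tumor cells stably expressing two TR response elements driving luciferase were plated, rested 4 h, then dosed with library compounds and T3 (1 nM final). After 23.5 h at 37 °C, CellTiter-Fluor was added for 30 min and fluorescence recorded.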

[13] = qHTS assay to identify small molecule antagonists of the thyroid receptor (TR) signaling pathway (AID 743065); further: nearly all actives have a fitted effect of over 55% in size; further: potency means the concentration at half of the fitted maximal effect
Procedure, shortened: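 Antagonism measured as loss of luciferase signal in GH3 cells stably carrying a TRE-luciferase reporter, co-treated with compound and T3 (1 nM final) for 23.5 h at 37 C. Viability was read in the same well by CellTiter-Fluor.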

[14] = test system: thyroid hormone receptor (rat, GH3 cells); assay: qHTS assay to identify small molecule agonists of the thyroid receptor (TR) signaling pathway (AID 743066; calls by dose curve)
[15] = biological target: Androgen receptor (Homo sapiens) (UniProt P10275); assay: qHTS assay to identify small molecule agonists of the androgen receptor (AR) signaling pathway using the MDA cell line (AID 743040; further: nearly all actives have a fitted effect of over 20% in size; further: potency means the concentration at half of the fitted maximal effect)
Procedure, shortened: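 Cells plated, 5 h at 37C/0% CO2; compound or DMSO pinned; 16 h at 37C; ONE-Glo added; luminescence measured after 30 min at room temperature. Reporter line: MDA-kb2 with MMTV-luciferase responsive to AR and GR.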

[16] = biological target: Androgen receptor (Homo sapiens) (UniProt P10275); assay: qHTS assay to identify small molecule antagonists of the androgen receptor (AR) signaling pathway using the MDA cell line (AID 743042; further: nearly all actives have a fitted effect of over 55% in size)
Procedure, shortened: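 Antagonist mode: compounds plus R1881 agonist added to MDA-kb2 AR-luc cells, incubated 16 h at 37C. Luciferase reporter luminescence quantified, with multiplexed CellTiter-Fluor readout for cell viability.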

[17] = qHTS assay for identifying genotoxic compounds that show differential cytotoxicity against isogenic chicken DT40 cell lines with known DNA damage response pathways - Rev3 mutant cell line (AID 743014); further: nearly all actives have a fitted effect of over 55% in size; further: potency means the concentration at half of the fitted maximal effect
[18] = biological target: Androgen receptor (Homo sapiens) (UniProt P10275); assay: qHTS assay to identify small molecule antagonists of the androgen receptor (AR) signaling pathway (AID 743035; active means well fitted inhibition curve with a large enough effect in the signal ratio in the repeat runs, not every such curve was filed as active; the % refers to the signal ratio)
Procedure, shortened: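 Fluorescence from a beta-lactamase FRET substrate (LiveBLAzer B/G, 2 h, room temperature) measured inhibition of R1881-stimulated signaling in GeneBLAzer AR-UAS-bla HEK293 cells exposed to compound for 16 h at 37C.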

[19] = biological target: Androgen receptor (Homo sapiens) (UniProt P10275); assay: qHTS assay to identify small molecule agonists of the androgen receptor (AR) signaling pathway (AID 743036; active means well fitted activation curve with a large enough effect in the signal ratio in the repeat runs, with a control signal flat, not every such curve was filed as active; the % refers to the signal ratio)
Procedure, shortened: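 Quantitative HTS of the Tox21 10K library in HEK293 cells bearing a stably integrated UAS-controlled beta-lactamase reporter. Compound exposure lasted 16 h at 37C. Reporter activity was detected by FRET substrate fluorescence after 2 h at room temperature.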

Sequence of Estrogen receptor (Homo sapiens) (P03372 whole entry, looked up): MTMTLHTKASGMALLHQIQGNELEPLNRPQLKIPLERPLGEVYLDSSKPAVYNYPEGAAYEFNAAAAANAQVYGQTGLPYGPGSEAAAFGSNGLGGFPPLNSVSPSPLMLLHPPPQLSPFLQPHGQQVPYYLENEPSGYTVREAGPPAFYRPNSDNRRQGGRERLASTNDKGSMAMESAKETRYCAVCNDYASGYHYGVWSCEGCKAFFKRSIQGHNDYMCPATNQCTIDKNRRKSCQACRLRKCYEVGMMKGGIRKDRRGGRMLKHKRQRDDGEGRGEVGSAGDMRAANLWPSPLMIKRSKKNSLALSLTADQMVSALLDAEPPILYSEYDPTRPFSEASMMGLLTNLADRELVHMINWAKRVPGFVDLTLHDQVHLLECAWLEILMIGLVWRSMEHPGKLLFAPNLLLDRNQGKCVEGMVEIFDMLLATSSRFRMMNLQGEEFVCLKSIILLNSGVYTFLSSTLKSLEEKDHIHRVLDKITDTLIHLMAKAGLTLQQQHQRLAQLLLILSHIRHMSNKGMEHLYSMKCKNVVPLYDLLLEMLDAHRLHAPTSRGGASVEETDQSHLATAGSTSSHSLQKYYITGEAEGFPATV
Sequence of Androgen receptor (Homo sapiens) (P10275 whole entry, looked up): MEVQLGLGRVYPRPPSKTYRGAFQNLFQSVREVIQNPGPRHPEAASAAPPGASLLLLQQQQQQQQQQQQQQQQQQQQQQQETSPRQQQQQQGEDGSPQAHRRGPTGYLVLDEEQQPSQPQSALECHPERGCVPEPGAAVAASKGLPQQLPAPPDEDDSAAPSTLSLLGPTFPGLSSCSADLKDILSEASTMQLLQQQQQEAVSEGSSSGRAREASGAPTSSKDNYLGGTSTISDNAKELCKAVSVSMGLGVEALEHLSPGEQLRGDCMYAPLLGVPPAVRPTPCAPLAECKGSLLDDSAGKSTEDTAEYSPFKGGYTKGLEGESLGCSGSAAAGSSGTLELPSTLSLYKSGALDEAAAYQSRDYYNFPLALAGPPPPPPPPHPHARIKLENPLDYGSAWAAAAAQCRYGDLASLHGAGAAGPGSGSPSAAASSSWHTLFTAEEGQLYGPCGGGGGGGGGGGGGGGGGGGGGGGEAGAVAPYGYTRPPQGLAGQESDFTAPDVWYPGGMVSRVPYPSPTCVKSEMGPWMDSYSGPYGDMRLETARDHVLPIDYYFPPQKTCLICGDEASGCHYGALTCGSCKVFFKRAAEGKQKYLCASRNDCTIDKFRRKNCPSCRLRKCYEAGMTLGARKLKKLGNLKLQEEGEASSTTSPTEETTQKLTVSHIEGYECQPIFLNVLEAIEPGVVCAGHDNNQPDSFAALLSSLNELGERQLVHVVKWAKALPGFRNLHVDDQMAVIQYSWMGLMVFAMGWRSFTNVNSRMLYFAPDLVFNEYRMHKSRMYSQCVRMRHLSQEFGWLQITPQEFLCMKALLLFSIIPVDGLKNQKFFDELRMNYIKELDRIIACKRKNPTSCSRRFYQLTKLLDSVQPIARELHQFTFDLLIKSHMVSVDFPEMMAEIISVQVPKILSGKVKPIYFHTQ
Sequence of Aromatase (Homo sapiens) (P11511 whole entry, looked up): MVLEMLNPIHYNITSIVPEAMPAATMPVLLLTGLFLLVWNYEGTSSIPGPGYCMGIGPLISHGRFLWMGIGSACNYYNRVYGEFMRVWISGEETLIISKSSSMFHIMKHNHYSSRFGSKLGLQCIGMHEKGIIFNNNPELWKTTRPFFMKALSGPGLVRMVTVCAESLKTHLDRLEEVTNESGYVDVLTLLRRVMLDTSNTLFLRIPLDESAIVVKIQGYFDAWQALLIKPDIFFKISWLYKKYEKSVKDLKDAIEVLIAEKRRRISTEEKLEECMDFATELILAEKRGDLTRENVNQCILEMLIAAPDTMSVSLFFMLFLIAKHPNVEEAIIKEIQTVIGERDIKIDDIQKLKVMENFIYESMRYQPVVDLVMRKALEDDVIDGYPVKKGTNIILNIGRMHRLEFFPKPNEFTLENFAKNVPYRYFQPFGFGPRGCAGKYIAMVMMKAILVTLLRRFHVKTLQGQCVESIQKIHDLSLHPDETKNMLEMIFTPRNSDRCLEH

Row | Compound | outcome [1] | Potency [2] | Potency [3] | Potency [4] | Potency [5] | outcome [6] | outcome [7] | Potency [8] | Potency [9] | outcome [10] | Potency [11] | Potency (Aromatase (Homo sapiens)) | Potency [12] | Potency [13] | outcome [14] | Potency [15] | Potency [16] | Potency [17] | outcome [18] | outcome [19]
1 | COc1c(N2C[C@@H]3CCCN[C@@H]3C2)c(F)cc2c(=O)c(C(=O)O)cn(C3CC3)c12 | inactive | inactive | inactive | inactive | inactive | inactive | inactive | inactive | inactive | inactive | inactive | inactive |  |  |  |  |  |  |  | 
2 | N=c1nc(N2CCCCC2)cc(N)n1O | inactive |  | inactive | inactive | inactive | inactive | inactive | inactive | inactive |  | inactive | inactive | inactive | inactive | inactive |  |  |  |  | 
3 | COc1cc(C(=O)N2CCCCCCC2)cc(OC)c1OC | inactive | 21.1 µM (active) |  | inactive | inactive | inactive | inactive | inactive | inactive |  | inactive | inactive | inactive | inactive | inactive |  |  |  |  | 
4 | CN1CCN(c2cc3c(cc2F)c(=O)c(C(=O)O)cn3-c2ccc(F)cc2)CC1 | inactive | 23.7 µM (active) | 29.8 µM (active) |  |  |  | inactive |  |  |  | inactive | inactive | inactive | inactive | inactive | 26.6 µM (active) | inactive |  |  | 
5 | CCOC(=O)[C@H](CCc1ccccc1)N[C@@H](C)C(=O)N1[C@H](C(=O)O)C[C@@H]2CCC[C@@H]21 | inactive | inactive | inactive | inactive | inactive | inactive | inactive | inactive | inactive |  | inactive | inactive | inactive | inactive | inactive |  |  |  |  | 
6 | CC(C)NC(=O)NC(C)C | inactive |  | inactive | inactive | inactive | inactive | inactive | inactive | inactive | inactive | inactive | inactive | inactive | inactive | inactive | inactive | inactive | inactive | inactive | inactive
7 | COC(=O)C1=C(C)NC(C)=C(C(=O)OC)C1c1ccccc1[N+](=O)[O-] | inactive |  |  | inactive and 49 µM (active) | inactive | inactive | inactive | inactive | inactive | inactive | inactive | 68.7 µM (active) | 48.6 µM (active) | 30.7 µM (active) | inactive |  |  |  |  | 
8 | c1ccc([C@H]2CN3CCSC3=N2)cc1 | inactive |  |  | inactive | inactive | inactive | inactive | 0.0601 µM [fluorescent] (active) | 11.9 µM (active) |  | inactive | inactive | inactive | inactive | inactive |  |  |  |  | 
9 | N=C(N)c1ccccc1 | inactive | inactive | inactive | inactive | inactive |  | inactive |  |  |  | inactive | inactive | inactive | inactive | inactive |  |  |  |  | 
10 | CC(=O)Nc1c(I)cc(I)c(C(=O)O)c1I |  | inactive | inactive |  | inactive |  | inactive | inactive | inactive |  | inactive | inactive | inactive | inactive | inactive |  |  | inactive |  | 
11 | NCCc1cnc[nH]1 | inactive | inactive | inactive | inactive | inactive |  | inactive |  |  |  | inactive | inactive | inactive | inactive | inactive |  |  |  |  | 
12 | CC(=O)OC/C=C(\C)CC/C=C(\C)CCC=C(C)C | inactive |  | 61.1 µM (active) | inactive | inactive | inactive | inactive | inactive | inactive |  | inactive | inactive | inactive | inactive | inactive |  |  | 61.1 µM (active) |  | 
13 | FC1(F)C(F)(F)C(F)(F)C2(F)C(F)(F)C(F)(F)C(F)(F)C(F)(F)C2(F)C1(F)F (configuration not stated) | inactive |  | 21.1 µM (active) | inactive | inactive | inactive | inactive | inactive | inactive | inactive | inactive | inactive | inactive | inactive | inactive | inactive | inactive |  | inactive | inactive
14 | Cc1cccn2c(=O)c(-c3nnn[nH]3)cnc12 | inactive | inactive | inactive | inactive | inactive | inactive | inactive | inactive | inactive | inactive | inactive | inactive |  |  |  |  |  |  |  | 
15 | C1CN(CCOCCN2CCOCC2)CCO1 | inactive |  | inactive | inactive | inactive | inactive | inactive | inactive | inactive |  | inactive | inactive | inactive | inactive | inactive |  |  | inactive |  | 
16 | C=C1CC[C@H]2C[C@@H]1C2(C)C | inactive | inactive |  | inactive | inactive | inactive | inactive | inactive | inactive | inactive | inactive | inactive | inactive | inactive | inactive |  |  |  |  | 
17 | Cc1ccc(=O)n(-c2ccccc2)c1 | inactive | inactive | inactive | inactive | inactive | inactive | inactive | inactive |  | inactive | inactive | inactive | inactive |  |  |  |  |  |  | 
18 | Nc1nc2c(ncn2COC(CO)CO)c(=O)[nH]1 | inactive | 2.85 µM (active) | 8.04 µM (active) |  | inactive | inactive | inactive | inactive | inactive |  |  | inactive | inactive | inactive | inactive |  |  |  |  | 
19 | COC(=O)NN |  | inactive | inactive | inactive | inactive | inactive | inactive | inactive | inactive | inactive | inactive | inactive | inactive | inactive | inactive |  |  | inactive |  | 
